This is an account of results in PubChem BioAssay (EPA / NIEHS).

“And” between values parts separate entries of the source, which are not always exact repeats. Identical values can stand only once. Where a structure was tested more than once in an assay, its records may differ in their call. The source made the active and inactive calls. How the source made its calls: active means hit-call score of the fitted dose curve at least 0.9, where 1 is the maximum; inactive means score below 0.9.

A short description of this assay: CCTE_Shafer_MEA_dev_per_burst_interspike_interval: CCTE's Neural Network Formation Assay for Burst Interspike Interval, Shafer Lab (AID 2284044).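 Further: mean spike spacing inside bursts as AUC over recordings on days 5 7 9 12.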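 On AC50: potency for a decrease of within-burst interspike interval below DMSO level.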 Here is the method: CCTE_Shafer_MEA_dev assay is conducted using Axion Biosystems 48 well microelectrode array (MEA) plates and Maestro recording system. Each well of the MEA plate contains a grid of 16 microelectrodes embedded in the culture surface. Electrically active cells, such as neurons, can be cultured over the electrodes, and electrical activity in these cells can be recorded extracellularly. The spontaneous firing of neurons is captured from each electrode on a microsecond timescale providing both temporally and spatially precise data. […] The CCTE_Shafer_MEA_dev assay uses primary cultures of rat cortical neurons. Recordings are made on days post-plating 5, 7, 9 and 12. As these cultures mature over time, neural networks develop functional activity and form cohesive networks in which electrical activity can be highly coordinated. CCTE_Shafer_MEA_dev_per_burst_interspike_interval is 1 of 19 assay components of the CCTE_Shafer_MEA_dev assay. It measures the average time interval between spikes (action potential firings) within a single-electrode burst (temporally-clustered group of spikes) during a recording in a microelectrode array (MEA) using Axion Biosystems Maestro 768 channel amplifier with the AxIS adaptive spike detector. The mean inter-spike interval within bursts is averaged across the actively bursting electrodes to report a well-mean value. To collapse across multiple recordings made on days post-plating 5, 7, 9 and 12, the trapezoidal area-under-the-curve of the component is calculated.Data from the assay component CCTE_Shafer_MEA_dev_per_burst_interspike_interval was analyzed into 1 assay endpoint. This assay endpoint, CCTE_Shafer_MEA_dev_per_burst_interspike_interval, was analyzed in the negative analysis fitting direction relative to DMSO as the negative control and baseline of activity. Using a type of functional reporter, gain or loss-of-signal activity can be used to understand electrical activity.
On the day prior to culture, each well was coated thoroughly with 150 uL of 0.05% polyethyleneimine (PEI, Sigma Cat P3143) in 50 mM HEPES (Sigma Cat H7523) at a pH of 8. The plate was incubated at 37C for one hour. PEI was rinsed out with 500 uL of sterile water three times. Plates were stored at 4C until the day of culture. This culture was plated at a seeding density of 1.5 x 10^5 cells/well on a 48-well MEA plate, prepared as described above. Cells were administered via a 25 uL media/laminin ([…]; Sigma Cat L2020-1MG) drop directly onto the microelectrode array, as adding the cells with the laminin results in better attachment than pre-coating with laminin. After 2 hours, an additional 475 uL of cortical media was added and the cells returned to the incubator. Exposure starts at day 0 of plating and is continued over twelve days of network development until the experiment is terminated. Cells are fed with fresh medium on DIV 5 and 9, following the recordings on those days. The entire volume of media in the well is exchanged and any vehicle or compound treatment is renewed. Complete details are found in OP-NHEERL/ISTD/SBB/TJS/2015-03-r0 (available on request, email shafer.tim@epa.gov). Measurement of the electrical activity is non-invasive, and recordings can be made from the same plate over multiple different days of the culture. In cortical neurons, this allows for the measurement of extracellular action potentials over the period during which networks form in the MEA plate.
As a reminder, the AC50 is the midpoint of the concentration-response curve, whichever way the signal moves. In the case of `CON=C(C(=O)OC)c1ccccc1CON=C(C)c1cccc(C(F)(F)F)c1`, the AC50 was 1.53 µM (active) and 2.32 µM (active).

As to `CCOP(=S)(OCC)Oc1ccc([N+](=O)[O-])cc1`, the molecule was classed as inactive.

As for `C[N+]1(C)CCCCC1`, the outcome was inactive. The same measure, in the same setting: the value for `CC(Oc1cccc(Cl)c1)C(=O)O` (stereo not given) was “inactive”; that for `COP(=O)(NC(C)=O)SC` (stereo not given) was “inactive”. As to `CCOP(=S)(OCC)OC(Cl)C(Cl)(Cl)Cl` (stereo not given), the AC50 is 23.4 µM (active) and the molecule was called inactive. For `CSC1=N[C@@](C)(c2ccccc2)C(=O)N1Nc1ccccc1`, the molecule was classed as inactive. On the same count and under the same terms, then `CCCSP(=O)(OCC)Oc1ccc(Br)cc1Cl` (stereo not given), with “inactive”.

Take `CC(C)=CC1C(C(=O)OCN2C(=O)C3=C(CCCC3)C2=O)C1(C)C` (stereo not given): the result was inactive. As for `CC(C)[C@H](C(=O)O[C@H](C#N)c1cccc(Oc2ccccc2)c1)c1ccc(Cl)cc1`, the AC50 was 17.6 µM (active).

For the molecule `CCOP(=S)(Oc1cnc(C(C)(C)C)nc1)OC(C)C` (stereo not given), the molecule was called inactive and the AC50 is 12 µM (active).

In the case of `CCOP(=O)(SC(C)CC)N1CCSC1=O` (stereo not given), the molecule was called inactive.

Take `C[Si](Cn1cncn1)(c1ccc(F)cc1)c1ccc(F)cc1`: the result was inactive. Regarding `O=[N+]([O-])c1cc(C(F)(F)F)c(Cl)c([N+](=O)[O-])c1Nc1ncc(C(F)(F)F)cc1Cl`, the concentration at half-maximal activity (AC50) is 0.783 µM (active). As for `C#CCC1=C(C)C(OC(=O)C2C(C=C(C)C)C2(C)C)CC1=O` (stereo not given), the molecule was called inactive. Take `COP(=O)(OC)C(O)C(Cl)(Cl)Cl` (stereo not given): the call was inactive and the AC50 is 90.8 µM (active). `CCCCSP(=O)(SCCCC)SCCCC`: the half-maximal activity concentration (AC50) was 50 µM (active) and 18.8 µM (active). For `CCOP(=S)(OCC)SCCSCC`, the molecule was called inactive.

As for `C=C(C)[C@H]1Cc2c(ccc3c2O[C@@H]2COc4cc(OC)c(OC)cc4[C@@H]2C3=O)O1`, the AC50 is 36.4 nM (active) and 32.6 nM (active). As for `CCOC(=O)CC(SP(=O)(OC)OC)C(=O)OCC` (stereo not given), the outcome was inactive. Turning to `CC1=NNC(=O)N(/N=C/c2cccnc2)C1`, the molecule was called inactive.

As for `CCOP(=O)(NC(C)C)Oc1ccc(SC)c(C)c1` (stereo not given), the molecule was classed as inactive.

As to `CN(C)[C@@H]1C(=O)C(C(N)=O)=C(O)[C@@]2(O)C(=O)C3=C(O)c4c(O)cccc4[C@@](C)(O)[C@H]3[C@H](O)[C@@H]12`, the result was inactive. Same read-out and setting: the value for `S=C1NCCN1` was “inactive”. In the case of `CC[C@H](C)[C@H]1O[C@]2(C=C[C@@H]1C)C[C@@H]1C[C@@H](C/C=C(\C)[C@@H](O[C@H]3C[C@H](OC)[C@@H](O[C@H]4C[C@H](OC)[C@@H](NC)[C@H](C)O4)[C@H](C)O3)[C@@H](C)/C=C/C=C3\CO[C@@H]4[C@H](O)C(C)=C[C@@H](C(=O)O1)[C@]34O)O2`, the AC50 was 44.7 nM (active) and 5.36 nM (active). As to `CCOP(=S)(OCC)Oc1ccc2c(C)c(Cl)c(=O)oc2c1`, the result was inactive. Turning to `CC(=NC#N)N(C)Cc1ccc(Cl)nc1`, the call was inactive. With `CCOP(=S)(OCC)Oc1cc(C)nc(C(C)C)n1`, the outcome was inactive. On the same count and under the same terms, then `CCCSP(=O)(OCC)SCCC`, with “inactive”.

Turning to `COP(=O)(OC)OC(Br)C(Cl)(Cl)Br` (stereo not given), the half-maximal activity concentration (AC50) was 9.62 µM (active) and 16 µM (active). As for `CN1COCN(Cc2cnc(Cl)s2)C1=N[N+](=O)[O-]`, the molecule was classed as inactive. The same measure, in the same setting: then `CCOP(=O)(OCC)Oc1cc(C)nc(C(C)C)n1`, with “inactive”.
